Assay results from PubChem BioAssay AID651946 (Broad Institute, 2012).
Potency and affinity values are given separately. Active and inactive are the calls of the source.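 Rule for the calls: active = toxic compound whose fitted half-effect dose of signal loss is at most twice its top tested dose; inconclusive = flat fit losing 30 to 70% signal, or poor fit; inactive = the rest.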

Experiment: HeLa cell viability loss – plate reader, dry powder, cytotoxicity control, dose response (AID 651946)
Details: ATP luminescence (CellTiter-Glo), 48 h; series mostly up to 26 µM; activity change, negative = cytotoxicity: at the top concentration

Compound	activity change, negative = cytotoxicity
[O-][n+]1ccccc1CSc1nnc(-c2ccccc2)o1	5.5% (inactive)
Cc1ccc(-c2nnc(SCc3ccccn3)o2)cc1	1.8% (inactive)
c1ccc(-c2nnc(SCCC3OCCCO3)o2)cc1	1.39% (inactive)
FC(F)(F)Oc1ccc(-c2nnc(SCc3ccccc3)o2)cc1	9.74% (inactive)
N#Cc1cccc(-c2nnc(SCc3ccccc3)o2)c1	22.6% (inactive)
O=C(Cc1ccccc1)C(C(=O)c1nnc(-c2ccccc2)o1)c1ccccc1 (stereo unspecified)	-1.18% (inactive)
FC(F)(F)Oc1ccc(CSc2nnc(-c3ccccc3)o2)cc1	13.6% (inactive)
CS(=O)(=O)c1cccc(CSc2nnc(-c3ccccc3)o2)c1	-5.96% (inactive)
COCCSc1nnc(-c2ccccc2)o1	6.23% (inactive)
c1ccc(Cn2cc(CSc3nnc(-c4ccccc4)o3)nn2)cc1	-5.77% (inactive)
Clc1ccccc1-c1nnc(SCc2ccccc2)o1	-12.7% (inactive)
Brc1ccc(CSc2nnc(-c3ccccc3)o2)cc1	-1.08% (inactive)
c1ccc(CSc2nnc(C3CCCCC3)o2)cc1	8.12% (inactive)
c1ccc(CSc2ncc(-c3ccccc3)o2)cc1	6.4% (inactive)
CSc1nnc(-c2ccccc2)o1	5.47% [at 120 µM] (inactive)
COc1ccc(-c2nnc(SCc3ccccn3)o2)cc1	-23.8% (inactive)
Fc1ccc(Cn2cc(CSc3nnc(C4CCCC4)o3)nn2)cc1	-6.02% (inactive)
COc1ccc(-c2nnc(SCc3ccc(Cl)cc3)o2)cc1	-8.74% (inactive)

Compound	activity change, negative = cytotoxicity
Clc1cccc(CSc2nnc(-c3ccccc3)o2)c1	-6.13% (inactive)
c1ccc(CSc2nnc(-c3ccncc3)o2)cc1	7.89% (inactive)
c1ccc(-c2nnc(SCCN3CCOCC3)o2)cc1	-3.35% (inactive)
Fc1ccc(CSc2nnc(-c3cccnc3)o2)cc1	12.1% (inactive)
c1ccc(-c2nnc(SCc3ccccn3)o2)cc1	-1.07% (inactive)
O=C(Cc1ccccc1)c1nnc(-c2ccccc2)o1	-7.49% (inactive)
Fc1ccc(-c2nnc(SCc3cn(Cc4ccccc4)nn3)o2)cc1	3.95% (inactive)
c1ccc(CSc2nnc(-c3cc4ccccc4o3)o2)cc1	5.73% (inactive)
FC(F)(F)Oc1cccc(CSc2nnc(-c3ccccc3)o2)c1	2.07% (inactive)
Clc1ccc(CSc2nnc(-c3ccccc3)o2)cc1	-9.93% (inactive)
c1ccc(-n2cc(CSc3nnc(C4CCC4)o3)nn2)cc1	-13.6% (inactive)
c1ccc(CSc2nnc(Cc3ccccc3)o2)cc1	10.3% (inactive)
Fc1ccc(Cn2cc(CSc3nnc(C4CCC4)o3)nn2)cc1	-6.56% (inactive)
c1ccc(-c2nnc(SC3CCCCC3)o2)cc1	7.66% (inactive)
O=S(Cc1cn(Cc2ccc(F)cc2)nn1)c1nnc(-c2ccc(Cl)cc2)o1 (stereo unspecified)	-84.4% (inactive)
Clc1cccc(-c2nnc(SCc3ccccc3)o2)c1	5.52% (inactive)
c1ccc(CSc2nnc(C3CCCC3)o2)cc1	-9.51% (inactive)
Cc1nnc(SCc2ccccc2)o1	-5.66% (inactive)
